Screening data (PubChem)
MEKK3 PB1 HTS – raises or lowers MEK5 binding to the human MEKK3 PB1 domain. Q99759. bead-based flow cytometry, Alexa488-MEK5 binding to MEKK3; actives lie on both sides; 0 = blocked by unlabeled MEK5, 100 = vehicle. binding response (% of control), % at 10 µM. actives 1.4% (n = 290,000). AID 1529;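 active means binding response more than 3 SD above or below the average of its plate-row segment, actives on both sides; inconclusive means wells at one plate position flagged as instrument error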;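 further: Alexa488 bead fluorescence after subtracting the streptavidin-only scavenger bead signal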
MEKK2 mut-MEK5 – signal of MEK5 binding to mutant human MEKK2 PB1 domain. bead flow cytometry, Alexa488-MEK5 binding to MEKK2 mutant. percent response, % at 10 µM. actives 0.35% (n = 290,000); in the data active means percent response above about 24%, passing the limit was not always enough
MEKK2wt PB1 HTS – raises or lowers MEK5 binding to wildtype human MEKK2 PB1 domain. actives 1.1% (n = 290,000). AID 1531. binding response (% of control), % at 10 µM. Q9Y2U5. bead flow cytometry, Alexa488-MEK5 binding to MEKK2 WT; actives lie on both sides; in the data active means binding response below about 67% or above about 130%; inconclusive means no clear call, values can overlap the other calls; inactive means in between
VLA-4 inh – inhibition in a human VLA-4 binding assay. VLA-4 expressing cells, ligand binding flow cytometry. AID 2557. actives 0.2% (n = 330,000). inhibition, % (about 7 µM as worked out from the volumes in the protocol). P13612; in the data active means inhibition above about 50%
Target sequence (P13612 whole entry, looked up): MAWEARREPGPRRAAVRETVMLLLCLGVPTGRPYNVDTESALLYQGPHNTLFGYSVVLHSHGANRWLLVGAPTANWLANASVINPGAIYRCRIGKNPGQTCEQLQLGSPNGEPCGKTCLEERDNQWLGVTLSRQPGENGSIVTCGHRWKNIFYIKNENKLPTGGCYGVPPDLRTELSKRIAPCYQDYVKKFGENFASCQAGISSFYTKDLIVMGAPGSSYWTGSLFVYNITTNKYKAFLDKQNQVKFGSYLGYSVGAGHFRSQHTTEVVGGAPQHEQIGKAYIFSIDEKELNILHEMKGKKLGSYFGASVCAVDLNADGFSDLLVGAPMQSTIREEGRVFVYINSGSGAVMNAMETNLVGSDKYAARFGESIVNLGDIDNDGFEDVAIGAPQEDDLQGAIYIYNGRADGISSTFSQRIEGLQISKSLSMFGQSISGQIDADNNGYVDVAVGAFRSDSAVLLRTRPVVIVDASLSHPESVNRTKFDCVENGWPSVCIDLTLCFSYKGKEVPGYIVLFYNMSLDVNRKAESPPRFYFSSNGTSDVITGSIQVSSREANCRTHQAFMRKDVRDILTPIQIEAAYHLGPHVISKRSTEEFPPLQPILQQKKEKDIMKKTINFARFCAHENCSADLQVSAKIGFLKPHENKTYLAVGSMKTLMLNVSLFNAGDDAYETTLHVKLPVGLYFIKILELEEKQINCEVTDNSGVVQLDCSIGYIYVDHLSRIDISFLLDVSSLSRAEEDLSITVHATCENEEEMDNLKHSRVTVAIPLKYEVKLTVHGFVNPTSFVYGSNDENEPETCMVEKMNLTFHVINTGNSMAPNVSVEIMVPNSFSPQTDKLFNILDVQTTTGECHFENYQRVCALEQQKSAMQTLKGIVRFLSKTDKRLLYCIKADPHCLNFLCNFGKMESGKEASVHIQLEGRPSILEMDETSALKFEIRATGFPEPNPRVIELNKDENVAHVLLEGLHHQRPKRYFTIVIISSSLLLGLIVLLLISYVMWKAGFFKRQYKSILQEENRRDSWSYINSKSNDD
MEKK2wt confirm – raises or lowers MEK5 binding to wildtype human MEKK2, retest; shares compounds with MEKK3 PB1 HTS; bead flow cytometry, Alexa488-MEK5 binding to MEKK2 WT; actives lie on both sides; binding response (% of control), % at 10 µM; actives 2.4% (n = 5,900); AID 1892; in the data active means binding response below about 16% or above about 210%; inactive means in between
MEKK2mut-MEK5 – signal of MEK5 binding to mutant human MEKK2, retest. shares compounds with MEKK3 PB1 HTS. bead flow cytometry, Alexa488-MEK5 binding to MEKK2 mutant. percent response, % at 10 µM. actives 2% (n = 5,900); in the data active means percent response mostly above about 71%, no sharp cut-off; inactive means mostly below about 38%;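 further: higher means compound restores mutant binding toward wildtype level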
MEKK3-MEK5 inh – confirmation of inhibitors of MEK5 binding to human MEKK3; actives 1.8% (n = 5,900); bead flow cytometry, Alexa488-MEK5 binding to MEKK3; active compounds read low; binding response (% of control), % at 10 µM; shares compounds with MEKK3 PB1 HTS;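 active means binding response below 72% of control, or above a set upper limit, though filed actives all read lower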;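 further: 100% = DMSO only wells and 0% = binding blocked by excess unlabeled MEK5; lower values mean stronger disruption of MEK5 binding to MEKK3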
Starred values were filed as active, the others as inactive; [ ] = remark or other dose. Most compounds without a hit are left out; they make up all but 2.2% or so of the library.

What do the screens show for `Nc1nc(Cl)cc(Sc2ccc3ccccc3c2)n1`?
MEKK3 PB1 HTS: 115; MEKK2 mut-MEK5: 26*; MEKK2wt PB1 HTS: 119; VLA-4 inh: 5; MEKK2wt confirm: 111; MEKK2mut-MEK5: 4; MEKK3-MEK5 inh: 106

How did CC1CCCCN1C(=O)CSc1nc2ccccc2[nH]1 (configuration not stated) do in these assays?
MEKK3 PB1 HTS: 143*; MEKK2 mut-MEK5: 6; MEKK2wt PB1 HTS: 126; VLA-4 inh: 1; MEKK2wt confirm: 107; MEKK2mut-MEK5: 8; MEKK3-MEK5 inh: 108

How did CCCn1c(SCC(=O)c2c[nH]c3ccccc23)nnc1-c1ccncc1 do in these assays?
MEKK3 PB1 HTS: 71*[inhibitor]; MEKK2 mut-MEK5: 3; MEKK2wt PB1 HTS: 75; VLA-4 inh: 0; MEKK2wt confirm: 98; MEKK2mut-MEK5: -5; MEKK3-MEK5 inh: 96

What do the screens show for `Cc1ccc(-c2nnc(Nc3ccccc3)c3ccccc23)cc1S(=O)(=O)NCC1CCCO1` (configuration not stated)?
MEKK3 PB1 HTS: 94; MEKK2 mut-MEK5: -5; MEKK2wt PB1 HTS: 82; VLA-4 inh: 24

Results for CC1CCN(Cc2c(O)ccc3c(=O)c(-c4nc5ccccc5s4)c(N)oc23)CC1 ?
MEKK3 PB1 HTS: 109; MEKK2 mut-MEK5: 7; MEKK2wt PB1 HTS: 120; VLA-4 inh: -4

Results for Fc1cccc(Nc2nc(Cl)nc(Cl)n2)c1 ?
MEKK3 PB1 HTS: 3.0*[inhibitor]; MEKK2 mut-MEK5: -22; MEKK2wt PB1 HTS: 3.0*[inhibitor]; VLA-4 inh: -11; MEKK2wt confirm: 104; MEKK2mut-MEK5: 5; MEKK3-MEK5 inh: 103

Results for COCCn1c(SCC(=O)Nc2nnc(C)s2)nnc1-c1ccoc1C ?
MEKK3 PB1 HTS: 129*; MEKK2 mut-MEK5: 5; MEKK2wt PB1 HTS: 120; VLA-4 inh: 12; MEKK2wt confirm: 98; MEKK2mut-MEK5: -5; MEKK3-MEK5 inh: 100

What do the screens show for `CCSc1ccccc1C(=O)N=C1NC(=O)CC2C(=O)NCCN12` (configuration not stated)?
MEKK3 PB1 HTS: 103; MEKK2 mut-MEK5: -12; MEKK2wt PB1 HTS: 94; VLA-4 inh: 21

What do the screens show for `O=C(COC(=O)c1ccccc1)Nc1ccccc1Br`?
MEKK3 PB1 HTS: 46*[inhibitor]; MEKK2 mut-MEK5: -16; MEKK2wt PB1 HTS: 54*[inhibitor]; VLA-4 inh: 8; MEKK2wt confirm: 41; MEKK2mut-MEK5: -29; MEKK3-MEK5 inh: 85

What do the screens show for `COc1ccc([N+](=O)[O-])cc1NC(=O)CSc1ccc2ccccc2c1`?
MEKK3 PB1 HTS: 148*; MEKK2 mut-MEK5: 0; MEKK2wt PB1 HTS: 108; VLA-4 inh: -23; MEKK2wt confirm: 104; MEKK2mut-MEK5: -2; MEKK3-MEK5 inh: 103

How did CCCOc1ccc(C(=O)Nc2ccc3c(c2)OCO3)cc1 do in these assays?
MEKK3 PB1 HTS: 111; MEKK2 mut-MEK5: 11; MEKK2wt PB1 HTS: 109; VLA-4 inh: 1

How did CN1CCN(c2ccccc2NC(=O)c2cccc(OCc3ccccc3)c2)CC1 do in these assays?
MEKK3 PB1 HTS: 111; MEKK2 mut-MEK5: 21; MEKK2wt PB1 HTS: 137*; VLA-4 inh: 14; MEKK2wt confirm: 137; MEKK2mut-MEK5: 19; MEKK3-MEK5 inh: 105

How did CN1CCN(C(=O)c2ccccc2NC(=O)CCN2C(=O)c3ccccc3C2=O)CC1 do in these assays?
MEKK3 PB1 HTS: 100; MEKK2 mut-MEK5: 1; MEKK2wt PB1 HTS: 104; VLA-4 inh: 4

What do the screens show for `CCOC(=O)N1CCN(Cc2nc3cc(NC(=O)CC(C)C)ccc3n2C)CC1`?
MEKK3 PB1 HTS: 94; MEKK2 mut-MEK5: 1; MEKK2wt PB1 HTS: 97; VLA-4 inh: -8

What do the screens show for `C[C@H](CO)N1C[C@H](C)[C@@H](CN(C)C(=O)Nc2ccc3c(c2)OCO3)Oc2ccc(NC(=O)NC3CCCCC3)cc2C1=O`?
VLA-4 inh: 9

How did O=C(Nc1cccc(CNCCc2c[nH]c3ccccc23)c1)c1ccccc1Cl do in these assays?
MEKK3 PB1 HTS: 110; MEKK2 mut-MEK5: 32*; MEKK2wt PB1 HTS: 150*; VLA-4 inh: 11; MEKK2wt confirm: 133; MEKK2mut-MEK5: 11; MEKK3-MEK5 inh: 103

How did CN1CCN(c2ccc(Cl)cc2NC(=O)/C=C/c2ccc(F)cc2)CC1 do in these assays?
MEKK3 PB1 HTS: 108; MEKK2 mut-MEK5: 51*; MEKK2wt PB1 HTS: 195*; VLA-4 inh: -2; MEKK2wt confirm: 185; MEKK2mut-MEK5: 60; MEKK3-MEK5 inh: 109

What do the screens show for `CC(C(=O)NCc1cccnc1)c1ccc([N+](=O)[O-])cc1` (configuration not stated)?
MEKK3 PB1 HTS: 101; MEKK2 mut-MEK5: 7; MEKK2wt PB1 HTS: 107; VLA-4 inh: 1

How did C#CCOCCOCCOCCNc1nc(N2CCN(C(=O)[C@H]([C@@H](C)CC)n3cc([C@@H](N)CO)nn3)CC2)nc(N2CCN(C(=O)[C@H](Cc3ccc(O)cc3)n3cc([C@@H](N)CC(C)C)nn3)CC2)n1 do in these assays?
MEKK3 PB1 HTS: 75; MEKK2 mut-MEK5: 3; MEKK2wt PB1 HTS: 116; VLA-4 inh: 5

Results for CN(C)CCCN(C(=O)COc1ccc(Cl)cc1)c1nc2c(F)cccc2s1 ?
MEKK3 PB1 HTS: 103; MEKK2 mut-MEK5: 33; MEKK2wt PB1 HTS: 162*; VLA-4 inh: 2; MEKK2wt confirm: 161; MEKK2mut-MEK5: 40; MEKK3-MEK5 inh: 112

What do the screens show for `COc1ccc(C2C(C#N)=C(N)Oc3cc(O)ccc32)cc1OC` (configuration not stated)?
MEKK3 PB1 HTS: 106; MEKK2 mut-MEK5: 12; MEKK2wt PB1 HTS: 109; VLA-4 inh: 1

What do the screens show for `CC(C)(O)C#Cc1ccc(C(=O)N2CCN(c3ccc(F)cc3)CC2)cc1`?
MEKK3 PB1 HTS: 93; MEKK2 mut-MEK5: -14; MEKK2wt PB1 HTS: 83; VLA-4 inh: -10

How did O=S(=O)(NC1=NCCCCC1)c1cc(F)ccc1F do in these assays?
VLA-4 inh: 10

What do the screens show for `CCCOCCOC(=O)C1=C(C)NC(=O)NC1c1cc(Cl)c(O)c(OC)c1` (configuration not stated)?
MEKK3 PB1 HTS: 1.0*[inhibitor]; MEKK2 mut-MEK5: -28; MEKK2wt PB1 HTS: -2.0*[inhibitor]; VLA-4 inh: 17; MEKK2wt confirm: 104; MEKK2mut-MEK5: 3; MEKK3-MEK5 inh: 105

How did CCC(CO)[n+]1c(C)cc(/C=C2\Sc3ccccc3N2Cc2ccccc2)cc1C (configuration not stated) do in these assays?
MEKK3 PB1 HTS: 79; MEKK2 mut-MEK5: -5; MEKK2wt PB1 HTS: 63*[inhibitor]; VLA-4 inh: -303; MEKK2wt confirm: 107; MEKK2mut-MEK5: 11; MEKK3-MEK5 inh: 100
